{"source": "PubChem BioAssay AID504527", "about": "(The Scripps Research Institute Molecular Screening Center, 2011)", "test": "general off-target profile by competitive ABPP – fluorescence, gel-based ABPP, powder samples, selectivity assay for PAFAH2 inhibitor project, late-stage follow-up (AID 504527)", "details": "BW5147 murine T-cell proteome, FP-Rh fluorescence, competitor test compound, probe FP-Rh, at 20 µM, hits give high values", "note": "Unmarked numbers belong to inactive results. Activity calls are given as the source filed them.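 Rule for the calls: active = two or more serine hydrolases at least half inhibited, plus every target band half blocked in a general-probe test; inactive = under two enzymes half blocked, or any target band not.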", "data": [{"smiles": "C#CCOCCOCCOCCN(Cc1ccccc1)C(=O)n1nccn1", "values": [{"measurement": "number of serine hydrolases inhibited >=50%", "result": "5 (active)"}]}, {"smiles": "C#CCOCCOCCOCCN(Cc1ccccc1)C(=O)n1ccnc1", "values": [{"measurement": "number of serine hydrolases inhibited >=50%", "result": 0}]}, {"smiles": "C#CCOCCOCCOCCN(Cc1ccccc1)C(=O)Oc1ccc([N+](=O)[O-])cc1", "values": [{"measurement": "number of serine hydrolases inhibited >=50%", "result": 1}]}, {"smiles": "C#CCOCCOCCOCCN(Cc1ccccc1)C(=O)n1nc2cccnc2n1", "values": [{"measurement": "number of serine hydrolases inhibited >=50%", "result": "7 (active)"}]}, {"smiles": "C#CCOCCOCCOCCN(Cc1ccccc1)C(=O)n1ncc(-c2ccccc2)n1", "values": [{"measurement": "number of serine hydrolases inhibited >=50%", "result": "8 (active)"}]}]}
